These results are taken from publication PMC7862700, “An all-to-all approach to the identification of sequence-specific readers for epigenetic DNA modifications on cytosine”.

Holding throughout (assay): DAPPL (digital affinity profiling via proximity ligation, sequencing); 10 mM Tris-HCl pH 7.5, 50 mM NaCl, 1 mM DTT, 4% glycerol, room temperature, 30 min; GST-TFs on glutathione beads, 16-mer random dsDNA library, 0.1% formaldehyde crosslink after washing; high values mean tight binding
For assay [1], the target named is T1, FLI1 (Homo sapiens, UniProt Q01543 1-452).
T1 sequence: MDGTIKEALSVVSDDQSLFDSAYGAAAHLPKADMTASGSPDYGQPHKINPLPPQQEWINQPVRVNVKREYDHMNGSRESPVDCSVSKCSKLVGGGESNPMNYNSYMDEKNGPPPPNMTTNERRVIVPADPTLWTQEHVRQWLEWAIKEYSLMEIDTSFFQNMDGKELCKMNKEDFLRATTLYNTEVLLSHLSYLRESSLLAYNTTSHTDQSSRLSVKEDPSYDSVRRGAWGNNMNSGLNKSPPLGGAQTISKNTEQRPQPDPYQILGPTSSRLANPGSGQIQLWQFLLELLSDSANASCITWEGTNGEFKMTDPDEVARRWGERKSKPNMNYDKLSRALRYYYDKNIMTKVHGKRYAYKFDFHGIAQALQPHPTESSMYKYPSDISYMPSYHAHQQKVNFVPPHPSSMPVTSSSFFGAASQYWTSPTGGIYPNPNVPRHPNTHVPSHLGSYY
The following applies: protein: recombinant; tags: N-terminal GST; dsDNA, one strand shown. Summed up: (§1)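 The binding signal reported is, for every hexamer, its read frequency for a factor over its read frequency for the tag-only sample. Reads came from pools of yeast-expressed, GST-fused human transcription factors on glutathione beads, barcoded with DNA and mixed with that sample, which were incubated with 200 nmole of a random double-stranded 16-mer DNA library in Tris/NaCl/DTT/glycerol buffer at room temperature for 30 min. After washing, the pools were crosslinked with 0.1% formaldehyde, proximity-ligated with BsaI/T4 ligase for 1 h at 37 °C, PCR-amplified and sequenced on an Illumina NextSeq500.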

Assay [2] addresses T2, ELK1 (Homo sapiens, UniProt P19419 1-428).
T2 sequence: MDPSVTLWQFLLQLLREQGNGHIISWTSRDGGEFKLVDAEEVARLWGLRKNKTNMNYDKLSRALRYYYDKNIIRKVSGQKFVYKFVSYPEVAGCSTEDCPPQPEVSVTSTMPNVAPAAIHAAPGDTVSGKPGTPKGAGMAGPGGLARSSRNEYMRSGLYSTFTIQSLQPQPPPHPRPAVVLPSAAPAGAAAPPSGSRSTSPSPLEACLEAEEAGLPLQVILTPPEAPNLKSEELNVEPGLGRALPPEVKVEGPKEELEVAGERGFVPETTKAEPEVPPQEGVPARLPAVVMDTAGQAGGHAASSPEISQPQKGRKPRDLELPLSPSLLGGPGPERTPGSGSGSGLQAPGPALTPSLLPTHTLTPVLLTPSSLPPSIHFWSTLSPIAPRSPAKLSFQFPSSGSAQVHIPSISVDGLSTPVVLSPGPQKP
Conditions: protein: recombinant; tags: N-terminal GST; dsDNA, one strand shown. In short, it runs like this:
as §1

In assay [3] the target is T3, GABPA (Homo sapiens, UniProt Q06546 1-454).
T3 sequence: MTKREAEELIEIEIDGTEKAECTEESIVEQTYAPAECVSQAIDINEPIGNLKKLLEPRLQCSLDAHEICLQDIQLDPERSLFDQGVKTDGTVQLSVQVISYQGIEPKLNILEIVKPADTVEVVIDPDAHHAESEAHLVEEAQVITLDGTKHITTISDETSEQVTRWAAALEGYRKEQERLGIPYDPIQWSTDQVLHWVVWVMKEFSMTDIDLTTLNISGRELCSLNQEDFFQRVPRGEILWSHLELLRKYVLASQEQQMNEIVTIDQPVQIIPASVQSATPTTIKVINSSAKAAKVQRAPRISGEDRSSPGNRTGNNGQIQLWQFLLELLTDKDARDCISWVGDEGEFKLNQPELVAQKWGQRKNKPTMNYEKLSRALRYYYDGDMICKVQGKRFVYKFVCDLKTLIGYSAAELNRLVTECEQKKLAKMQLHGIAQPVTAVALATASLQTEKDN
The following applies: protein: recombinant; tags: N-terminal GST; dsDNA, one strand shown. In short, it runs like this: as §1

Assay [4] concerns the target T4, ERG (Homo sapiens, UniProt P11308 1-479).
T4 sequence: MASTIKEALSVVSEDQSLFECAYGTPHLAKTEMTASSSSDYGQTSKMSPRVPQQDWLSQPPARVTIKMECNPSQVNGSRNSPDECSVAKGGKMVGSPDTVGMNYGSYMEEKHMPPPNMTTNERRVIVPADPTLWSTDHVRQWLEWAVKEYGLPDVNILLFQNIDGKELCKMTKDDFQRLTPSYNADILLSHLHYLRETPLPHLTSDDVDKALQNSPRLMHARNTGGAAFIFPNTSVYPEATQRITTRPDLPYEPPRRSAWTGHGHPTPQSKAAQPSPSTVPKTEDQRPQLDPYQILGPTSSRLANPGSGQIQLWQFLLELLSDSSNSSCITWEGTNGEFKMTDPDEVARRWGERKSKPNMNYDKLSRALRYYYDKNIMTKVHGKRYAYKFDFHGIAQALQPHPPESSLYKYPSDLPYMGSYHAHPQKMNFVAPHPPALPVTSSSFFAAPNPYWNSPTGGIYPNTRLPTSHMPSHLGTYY
Conditions: protein: recombinant; tags: N-terminal GST; dsDNA, one strand shown. Summed up: as §1

For assay [5], the target named is ELF1 (Homo sapiens, UniProt P32519 1-619). The following applies: protein: recombinant; tags: N-terminal GST; dsDNA, one strand shown. Summed up:
as §1

The target of assay [6] is T5, EHF (Homo sapiens, UniProt Q9NZC4 1-300).
T5 sequence: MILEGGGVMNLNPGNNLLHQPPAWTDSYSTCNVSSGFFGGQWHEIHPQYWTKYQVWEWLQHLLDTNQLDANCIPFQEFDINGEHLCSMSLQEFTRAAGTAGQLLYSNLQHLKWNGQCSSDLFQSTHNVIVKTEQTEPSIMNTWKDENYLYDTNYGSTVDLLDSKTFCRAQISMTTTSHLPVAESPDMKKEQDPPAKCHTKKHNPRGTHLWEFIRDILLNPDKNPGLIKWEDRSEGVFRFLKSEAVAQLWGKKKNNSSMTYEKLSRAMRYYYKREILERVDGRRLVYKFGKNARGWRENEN
The following applies: protein: recombinant; tags: N-terminal GST; dsDNA, one strand shown. In short, it runs like this: as §1

Assay [7] concerns the target SPI1 (Homo sapiens, UniProt P17947 1-270). The following applies: protein: recombinant; tags: N-terminal GST; dsDNA, one strand shown. In short, it runs like this:
as §1

The target in assay [8] is SPIB (Homo sapiens, UniProt Q01892 1-262). Conditions: protein: recombinant; tags: N-terminal GST; dsDNA, one strand shown. Summed up:
as §1

Assay [9] addresses T6, ELK3 (Homo sapiens, UniProt P41970 1-407).
T6 sequence: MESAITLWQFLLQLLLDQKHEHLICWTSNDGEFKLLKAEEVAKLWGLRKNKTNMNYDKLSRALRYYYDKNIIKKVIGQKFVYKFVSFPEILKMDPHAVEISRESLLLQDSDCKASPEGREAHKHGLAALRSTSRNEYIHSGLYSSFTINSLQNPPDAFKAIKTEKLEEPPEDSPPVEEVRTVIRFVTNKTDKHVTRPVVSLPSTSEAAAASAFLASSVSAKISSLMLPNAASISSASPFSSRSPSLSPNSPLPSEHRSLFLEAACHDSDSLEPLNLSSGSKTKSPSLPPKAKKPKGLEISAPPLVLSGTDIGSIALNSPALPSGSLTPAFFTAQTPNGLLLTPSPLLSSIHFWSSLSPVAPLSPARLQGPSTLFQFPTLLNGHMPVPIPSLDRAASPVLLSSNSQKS
Conditions: protein: recombinant; tags: N-terminal GST; dsDNA, one strand shown. Summed up: as §1

In assay [10] the target is T7, FEV (Homo sapiens, UniProt Q99581 1-238).
T7 sequence: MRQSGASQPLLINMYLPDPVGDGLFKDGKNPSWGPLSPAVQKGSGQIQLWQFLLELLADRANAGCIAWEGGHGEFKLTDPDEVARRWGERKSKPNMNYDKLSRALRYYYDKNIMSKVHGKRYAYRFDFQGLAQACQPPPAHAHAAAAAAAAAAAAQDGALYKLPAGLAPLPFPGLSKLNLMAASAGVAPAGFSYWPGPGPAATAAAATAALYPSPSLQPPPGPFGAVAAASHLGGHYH
Conditions: protein: recombinant; tags: N-terminal GST; dsDNA, one strand shown. Summed up:
as §1

For assay [11], the target named is ETV5 (Homo sapiens, UniProt P41161 1-510). Conditions: protein: recombinant; tags: N-terminal GST; dsDNA, one strand shown. Summed up:
as §1

For assay [12], the target named is HSF1 (Homo sapiens, UniProt Q00613 1-529). The following applies: protein: recombinant; tags: N-terminal GST; chain copies: 3; dsDNA, one strand shown. Summed up: as §1
HSF1, sequence (Q00613 whole entry): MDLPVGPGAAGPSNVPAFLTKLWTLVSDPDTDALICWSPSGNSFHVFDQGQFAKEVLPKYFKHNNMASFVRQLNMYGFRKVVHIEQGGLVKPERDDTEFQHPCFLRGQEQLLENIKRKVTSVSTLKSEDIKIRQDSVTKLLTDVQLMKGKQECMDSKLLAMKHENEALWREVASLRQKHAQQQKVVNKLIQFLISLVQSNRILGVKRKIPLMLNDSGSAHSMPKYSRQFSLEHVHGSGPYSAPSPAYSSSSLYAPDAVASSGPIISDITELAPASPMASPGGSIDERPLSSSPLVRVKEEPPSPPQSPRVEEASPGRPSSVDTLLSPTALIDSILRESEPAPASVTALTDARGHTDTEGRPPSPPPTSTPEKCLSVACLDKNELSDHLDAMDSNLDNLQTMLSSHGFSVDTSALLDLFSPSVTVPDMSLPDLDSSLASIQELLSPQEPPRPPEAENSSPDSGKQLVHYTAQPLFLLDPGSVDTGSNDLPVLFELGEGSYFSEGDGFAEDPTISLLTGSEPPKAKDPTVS
The target in assay [13] is T8, SPIC (Homo sapiens, UniProt Q8N5J4 1-248).
T8 sequence: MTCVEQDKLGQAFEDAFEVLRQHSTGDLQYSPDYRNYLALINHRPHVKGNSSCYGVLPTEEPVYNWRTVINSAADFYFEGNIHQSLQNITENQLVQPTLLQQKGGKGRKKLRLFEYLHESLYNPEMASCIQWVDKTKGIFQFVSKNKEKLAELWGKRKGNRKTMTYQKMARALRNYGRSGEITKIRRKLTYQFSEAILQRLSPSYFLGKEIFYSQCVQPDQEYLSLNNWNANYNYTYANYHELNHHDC
The following applies: protein: recombinant; tags: N-terminal GST; dsDNA, one strand shown. In short, it runs like this: as §1

Assay [14] deals with ELF4 (Homo sapiens, UniProt Q99607 1-663). Conditions: protein: recombinant; tags: N-terminal GST; dsDNA, one strand shown. In short, it runs like this:
as §1

In assay [15] the target is T9, ELK4 (Homo sapiens, UniProt P28324-2 1-405).
T9 sequence: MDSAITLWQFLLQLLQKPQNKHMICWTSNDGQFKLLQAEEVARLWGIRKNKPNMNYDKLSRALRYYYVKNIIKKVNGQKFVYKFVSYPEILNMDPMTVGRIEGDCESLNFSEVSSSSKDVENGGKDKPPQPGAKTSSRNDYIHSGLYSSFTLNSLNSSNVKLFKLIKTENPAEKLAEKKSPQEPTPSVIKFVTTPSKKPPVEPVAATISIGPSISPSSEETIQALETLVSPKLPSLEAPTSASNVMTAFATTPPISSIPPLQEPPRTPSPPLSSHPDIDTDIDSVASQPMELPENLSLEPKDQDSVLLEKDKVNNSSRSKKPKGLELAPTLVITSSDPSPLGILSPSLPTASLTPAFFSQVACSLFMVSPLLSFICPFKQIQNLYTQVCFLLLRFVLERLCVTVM
The following applies: protein: recombinant; tags: N-terminal GST; dsDNA, one strand shown. In short, it runs like this:
as §1

The target of assay [16] is T10, ELF3 (Homo sapiens, UniProt P78545 1-371).
T10 sequence: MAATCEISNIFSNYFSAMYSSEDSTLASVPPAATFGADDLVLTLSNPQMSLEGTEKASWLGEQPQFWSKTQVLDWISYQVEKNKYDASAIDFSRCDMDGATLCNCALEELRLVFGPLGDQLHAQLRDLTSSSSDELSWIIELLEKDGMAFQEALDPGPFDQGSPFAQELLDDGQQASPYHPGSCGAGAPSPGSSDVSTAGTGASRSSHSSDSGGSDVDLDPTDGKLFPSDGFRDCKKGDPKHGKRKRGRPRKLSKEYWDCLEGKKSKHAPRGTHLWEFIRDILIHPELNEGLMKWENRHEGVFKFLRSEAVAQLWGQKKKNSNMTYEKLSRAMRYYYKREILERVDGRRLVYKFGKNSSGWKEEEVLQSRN
Conditions: protein: recombinant; tags: N-terminal GST; dsDNA, one strand shown. In short, it runs like this: as §1

The target in assay [17] is CRX (Homo sapiens, UniProt O43186 1-299). Conditions: protein: recombinant; tags: N-terminal GST; dsDNA, one strand shown. Summed up:
as §1

In assay [18] the target is ETV1 (Homo sapiens, UniProt P50549 1-477). The following applies: protein: recombinant; tags: N-terminal GST; dsDNA, one strand shown. In short, it runs like this: as §1
ETV1, sequence (P50549 whole entry): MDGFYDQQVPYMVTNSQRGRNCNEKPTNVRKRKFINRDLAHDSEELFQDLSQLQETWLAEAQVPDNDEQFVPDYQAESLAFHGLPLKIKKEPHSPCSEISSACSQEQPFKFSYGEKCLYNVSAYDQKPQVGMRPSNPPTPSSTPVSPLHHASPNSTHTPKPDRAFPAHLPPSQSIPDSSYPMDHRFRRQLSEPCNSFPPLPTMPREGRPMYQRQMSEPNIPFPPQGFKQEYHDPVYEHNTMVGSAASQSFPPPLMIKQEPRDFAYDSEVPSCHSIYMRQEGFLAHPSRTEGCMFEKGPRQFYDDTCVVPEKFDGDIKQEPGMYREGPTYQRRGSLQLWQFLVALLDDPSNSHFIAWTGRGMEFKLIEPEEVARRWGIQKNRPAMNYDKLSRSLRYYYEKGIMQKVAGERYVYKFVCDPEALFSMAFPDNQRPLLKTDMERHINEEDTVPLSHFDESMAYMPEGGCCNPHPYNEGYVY

ETV5, sequence (P41161 whole entry): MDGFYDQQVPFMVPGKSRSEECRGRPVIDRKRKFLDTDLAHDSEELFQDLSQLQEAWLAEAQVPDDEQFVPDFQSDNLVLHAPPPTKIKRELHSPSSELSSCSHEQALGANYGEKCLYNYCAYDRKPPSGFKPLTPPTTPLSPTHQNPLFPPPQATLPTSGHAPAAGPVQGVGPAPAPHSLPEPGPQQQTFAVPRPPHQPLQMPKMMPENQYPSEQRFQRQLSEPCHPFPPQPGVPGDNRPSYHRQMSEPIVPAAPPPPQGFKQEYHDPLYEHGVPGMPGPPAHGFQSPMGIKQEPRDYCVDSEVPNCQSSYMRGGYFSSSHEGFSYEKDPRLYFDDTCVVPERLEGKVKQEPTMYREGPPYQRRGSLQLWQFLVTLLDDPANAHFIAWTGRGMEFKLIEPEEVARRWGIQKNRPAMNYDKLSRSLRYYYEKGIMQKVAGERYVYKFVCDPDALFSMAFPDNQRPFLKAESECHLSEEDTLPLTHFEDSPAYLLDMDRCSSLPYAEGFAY
SPIB, sequence (Q01892 whole entry): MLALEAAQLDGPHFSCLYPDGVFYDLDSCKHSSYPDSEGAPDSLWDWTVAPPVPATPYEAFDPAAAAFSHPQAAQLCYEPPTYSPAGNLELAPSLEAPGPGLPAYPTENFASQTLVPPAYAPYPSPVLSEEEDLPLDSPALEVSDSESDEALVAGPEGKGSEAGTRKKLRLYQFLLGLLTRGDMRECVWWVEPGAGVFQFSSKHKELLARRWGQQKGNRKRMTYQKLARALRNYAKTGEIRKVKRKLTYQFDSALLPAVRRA
CRX, sequence (O43186 whole entry): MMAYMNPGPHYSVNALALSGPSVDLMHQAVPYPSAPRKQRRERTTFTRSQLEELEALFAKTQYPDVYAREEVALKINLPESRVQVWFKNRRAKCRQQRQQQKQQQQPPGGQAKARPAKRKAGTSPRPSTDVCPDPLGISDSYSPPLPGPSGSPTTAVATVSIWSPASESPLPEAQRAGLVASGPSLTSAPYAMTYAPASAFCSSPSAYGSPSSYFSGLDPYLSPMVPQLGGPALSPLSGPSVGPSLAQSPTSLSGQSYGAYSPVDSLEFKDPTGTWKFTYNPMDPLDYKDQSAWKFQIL
ELF1, sequence (P32519 whole entry): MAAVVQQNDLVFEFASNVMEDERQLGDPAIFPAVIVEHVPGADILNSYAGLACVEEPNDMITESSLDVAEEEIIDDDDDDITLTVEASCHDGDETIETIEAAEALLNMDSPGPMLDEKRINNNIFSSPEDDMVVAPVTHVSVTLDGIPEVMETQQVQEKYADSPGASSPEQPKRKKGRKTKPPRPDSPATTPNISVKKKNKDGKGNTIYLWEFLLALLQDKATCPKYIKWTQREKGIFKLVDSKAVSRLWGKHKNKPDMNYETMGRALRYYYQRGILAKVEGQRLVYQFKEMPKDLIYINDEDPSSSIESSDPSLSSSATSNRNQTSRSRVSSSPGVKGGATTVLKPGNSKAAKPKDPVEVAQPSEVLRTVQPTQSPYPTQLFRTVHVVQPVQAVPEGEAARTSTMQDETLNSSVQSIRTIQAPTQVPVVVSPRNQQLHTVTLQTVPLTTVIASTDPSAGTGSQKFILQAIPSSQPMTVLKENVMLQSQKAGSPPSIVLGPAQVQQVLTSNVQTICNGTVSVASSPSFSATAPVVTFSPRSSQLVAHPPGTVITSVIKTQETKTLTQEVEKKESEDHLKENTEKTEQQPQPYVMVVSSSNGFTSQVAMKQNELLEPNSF
ELF4, sequence (Q99607 whole entry): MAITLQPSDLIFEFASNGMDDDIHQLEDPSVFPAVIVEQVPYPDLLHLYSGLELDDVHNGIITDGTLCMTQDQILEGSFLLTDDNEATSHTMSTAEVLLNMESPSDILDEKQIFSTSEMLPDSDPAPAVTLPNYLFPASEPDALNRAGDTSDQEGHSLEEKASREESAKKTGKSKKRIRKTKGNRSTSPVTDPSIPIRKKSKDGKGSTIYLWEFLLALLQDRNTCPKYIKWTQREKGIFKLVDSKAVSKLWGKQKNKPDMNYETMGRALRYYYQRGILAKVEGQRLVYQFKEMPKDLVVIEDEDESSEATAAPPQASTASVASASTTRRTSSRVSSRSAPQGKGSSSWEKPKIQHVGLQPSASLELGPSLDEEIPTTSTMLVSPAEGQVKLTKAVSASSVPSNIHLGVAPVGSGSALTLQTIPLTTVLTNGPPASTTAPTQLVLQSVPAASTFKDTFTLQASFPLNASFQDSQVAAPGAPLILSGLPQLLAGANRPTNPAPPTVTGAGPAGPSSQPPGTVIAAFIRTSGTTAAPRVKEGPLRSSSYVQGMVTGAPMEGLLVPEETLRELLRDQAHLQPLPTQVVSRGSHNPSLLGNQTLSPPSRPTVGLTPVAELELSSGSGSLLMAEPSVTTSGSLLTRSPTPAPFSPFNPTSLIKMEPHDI

In the case of TAGCAT, the binding signal in assay [1] was 1.16 fold enrichment (6-mer frequency, TF over GST control); in assay [2], 1.15 fold enrichment (6-mer frequency, TF over GST control); in assay [3] it was 1.05 fold enrichment (6-mer frequency, TF over GST control); in assay [4] it was 1.11 fold enrichment (6-mer frequency, TF over GST control); in [5], 1.17 fold enrichment (6-mer frequency, TF over GST control); in [6], 1.14 fold enrichment (6-mer frequency, TF over GST control). Moreover, the binding signal was 1.07 fold enrichment (6-mer frequency, TF over GST control) in [7]; 1.05 fold enrichment (6-mer frequency, TF over GST control) in [8]; 1.13 fold enrichment (6-mer frequency, TF over GST control) in [9]; 1.13 fold enrichment (6-mer frequency, TF over GST control) in assay [10]; 1.09 fold enrichment (6-mer frequency, TF over GST control) in assay [11]; 1.38 fold enrichment (6-mer frequency, TF over GST control) in assay [12]. Moreover, the binding signal in assay [13] is 1.07 fold enrichment (6-mer frequency, TF over GST control); in assay [14], 1.16 fold enrichment (6-mer frequency, TF over GST control); in [15], 1.16 fold enrichment (6-mer frequency, TF over GST control); in assay [16], 1.15 fold enrichment (6-mer frequency, TF over GST control); in [17], 1.42 fold enrichment (6-mer frequency, TF over GST control); in [18] it was 1.17 fold enrichment (6-mer frequency, TF over GST control).
